About 400 (5.1%) of roughly 7,900 compounds showed an effect of 50% or more. What follows is part of a selection rich in strong results, with near analogues and random picks from the rest.

Chain of Parkinson's disease protein 7 (PARK7/DJ1) (Q99497 whole entry, looked up, the tested form may be a part): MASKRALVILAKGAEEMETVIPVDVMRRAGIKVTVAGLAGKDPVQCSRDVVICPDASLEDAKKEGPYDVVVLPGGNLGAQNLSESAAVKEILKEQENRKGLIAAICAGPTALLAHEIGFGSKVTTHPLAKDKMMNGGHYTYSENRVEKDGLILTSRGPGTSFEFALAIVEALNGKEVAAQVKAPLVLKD

The target in this assay is Parkinson's disease protein 7 (PARK7/DJ1) (human, UniProt Q99497). Briefly: primary screen, percent inhibition; read as competition with a fluorescent probe by fluorescence polarization; higher = more effect of the substance. Particulars: 100 µM. The method in brief:
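Fluorescence-polarization probe displacement (JYQ-107, 20 nM final, 2 h) after 2 h preincubation of PARK7 (0.2 μM final) with each fragment at 100 μM final. Read-out ex/em 480/520 nm; remaining activity derived from FP signal loss relative to reference controls.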
With `CS(=O)(=O)OCC1(C#N)CCCCC1`, the Inhibition % amounted to 8.05%.

In the case of `O=C(Nc1ccccc1F)N1CCC(C2OCCO2)CC1`, the Inhibition % came to 5.67%.

As for `CN(C)Cc1ccc(B2OC(C)(C)C(C)(C)O2)s1`, the Inhibition % amounted to 5.59%.

On to `CC(C)CC(=O)NNS(=O)(=O)c1ccc(S(=O)(=O)F)cc1`, for which the Inhibition % was found to be 30.6%.

Turning to `COc1c(C)cc(S(=O)(=O)n2nc(C)cc2C)c(C)c1C`, the Inhibition % was found to be 7.42%.

`CS(=O)(=O)N1CCCc2cc(C(=O)CCl)ccc21`: the Inhibition % came out at 76.4%.

For the compound `O=c1[nH]c(Cc2ccncc2)no1`, the Inhibition % is listed as 6.48%.

In the case of `CCC(C)c1ccc(-c2csc(NC(=O)CCl)n2)cc1` (stereo not shown), the Inhibition % was found to be 8.03%.

As to `O=C(CCl)Nc1ccc2c(c1)OCO2`, the Inhibition % is 46.5%.

For `Cc1ccc(Oc2ccc(NC(=O)CCl)cc2)cc1`, the Inhibition % is 36.3%.

With `C=CC(=O)Nc1ccc(S(=O)(=O)N2CCCC2)cc1`, the Inhibition % is on record as 8.4%.

In the case of `Cc1nn(C)c(NS(=O)(=O)C=Cc2ccccc2)c1C`, the Inhibition % is recorded as 11.2%.

Turning to `N#Cc1cnccc1S`, the Inhibition % was 92.5%.

For the compound `N#Cc1ccccc1OS(=O)(=O)c1nccs1`, the Inhibition % is 25.6%.

As to `Cc1ccc(B2OC(C)(C)C(C)(C)O2)cc1[N+](=O)[O-]`, the Inhibition % is given as 3.85%.

As to `O=C(CCl)N(C1CCCC1)C1CC1`, the Inhibition % is on record as 51.2%.

Regarding `Cl.O=C(CCl)Nc1ccncc1`, the Inhibition % stood at 14.4%.

Regarding `O=C(CCl)c1ccccn1`, the Inhibition % is 102%.

`O=C(CS)Nc1ccccc1`: the Inhibition % was 50.4%.

As to `O=C(NCC1CCCC1)n1ccnc1`, the Inhibition % is listed as 40.7%.

Turning to `O=S(=O)(C=Cc1ccccc1)Nc1ccc(F)cn1`, the Inhibition % is given as 6.27%.

Regarding `c1ccc(N2CCN(CC3OCCO3)CC2)cc1`, the Inhibition % is 5.86%.

For the compound `NC(=O)Cc1cc(=O)[nH]c(S)n1`, the Inhibition % is 52.6%.

Turning to `C=CC(=O)N1CCOCC1c1nnc(C(C)C)o1` (stereo not shown), the Inhibition % is on record as 10%.

For `CC(C)N1CCN(c2oc(-c3ccco3)nc2C#N)CC1`, the Inhibition % was 10%.

As for `O=C(CCl)N1CCOC1=O`, the Inhibition % is 31.6%.

As for `C=CC(=O)N1CCCC(c2nc(C)c(C)s2)C1` (stereo not shown), the Inhibition % is given as 6.18%.

Consider `Cc1ccc(N)cc1S(=O)(=O)F`, for which the Inhibition % stood at 95.9%.

As to `O=C(CCl)NCC(=O)c1cccs1`, the Inhibition % is 15.1%.

Turning to `O=C(O)c1ccnnc1S`, the Inhibition % amounted to 83.3%.

For `CCOC(=O)c1ccccc1NC(=O)CCl`, the Inhibition % was determined as 7.46%.

On to `Cc1ccc(CNC(=O)CCl)s1`, for which the Inhibition % is 3.17%.

Turning to `Cc1nn(C)c(C)c1C1CCCN1C1CCOC1=O` (stereo not shown), the Inhibition % is on record as 4.25%.

With `CC(C)C(=O)Nc1ccc(CNC(=O)n2ccnc2)cc1`, the Inhibition % turned out to be 0.0136%.

For `CC1(C)OB(c2ccc(N)c(CO)c2)OC1(C)C`, the Inhibition % is 7.71%.

For `CC1CC(C)CC2(C1)NC(=O)N(CCC1OCCO1)C2=O` (stereo not shown), the Inhibition % was determined as 2.2%.

Turning to `O=C(Nc1cccc(S(=O)(=O)F)c1)C1(CF)CCC1`, the Inhibition % is 95.8%.

For the compound `O=C1CN(C(=O)CCl)c2ccccc2N1`, the Inhibition % turned out to be 56.7%.

Take `C=CC(=O)NCC1CC2(CCC2)CO1` (stereo not shown): the Inhibition % came out at 5.74%.

With `O=C(CCl)Nc1nc(-c2cccs2)cs1`, the Inhibition % was found to be 11.6%.

As for `C=CC(=O)N1CCCN(c2ccccn2)CC1`, the Inhibition % is 12.3%.

`CN(Cc1ncnn1C)S(=O)(=O)C=Cc1ccccc1`: the Inhibition % was 3.12%.

With `Sc1ncccc1Cl`, the Inhibition % is 2.79%.

For the compound `C=CC(=O)NC1CCN(c2ncccc2F)C1` (stereo not shown), the Inhibition % is 14.9%.

Take `O=C(CCl)N1CCOC(c2ccc(F)cc2)C1` (stereo not shown): the Inhibition % is given as 95.3%.

On to `Cc1nc(C#N)c(N2CCN(C(=O)CCl)CC2)o1`, for which the Inhibition % was determined as 38.4%.

Consider `O=C(CCl)Nc1ccc(N2CCCCCC2)cc1`, for which the Inhibition % came to 99.5%.

Take `CS(=O)(=O)c1ccc(NC(=O)CCl)cc1`: the Inhibition % is recorded as 51.8%.

Consider `C=CC(=O)N1CC2(CCOCC2)c2ccccc21`, for which the Inhibition % is recorded as 7.61%.

In the case of `Cc1ccc(S)nn1`, the Inhibition % is reported as 28.1%.

With `C=CC(=O)NCc1cc(C)on1`, the Inhibition % was determined as 8.31%.

Take `Cl.ClCCn1cc(-c2ccccc2)cn1`: the Inhibition % was 6.06%.

As to `COc1cncc(C#N)n1`, the Inhibition % is recorded as 9.79%.

Turning to `C=CC(=O)NCC(=O)NC1(C)CCCCC1`, the Inhibition % stood at 13.6%.

For `CC(=O)Nc1ccc(S(=O)(=O)F)cc1`, the Inhibition % is reported as 15.8%.

In the case of `Cc1conc1NS(=O)(=O)c1ccc(S(=O)(=O)F)cc1`, the Inhibition % is 27%.

For the compound `C=CC(=O)NC1CCc2nnc(CC)n2C1` (stereo not shown), the Inhibition % is on record as 7.66%.

With `CC1(C)OB(c2ccc(OCCc3ccccn3)cc2)OC1(C)C`, the Inhibition % is listed as -0.0918%.

Turning to `O=C(CCl)N1CCN(C(=O)c2cccs2)CC1`, the Inhibition % is listed as 40.3%.

In the case of `Cn1c(=O)ccn(CC(=O)Nc2cccc(S(=O)(=O)F)c2)c1=O`, the Inhibition % is 99.6%.

Regarding `O=C(O)c1cc(S(=O)(=O)F)cs1`, the Inhibition % is 90%.

On to `O=C1OCCC1N1CCN(C(=O)c2cccs2)CC1` (stereo not shown), for which the Inhibition % was found to be 9.27%.

Turning to `O=C(CCl)c1ccc(Cl)cc1`, the Inhibition % was 75.6%.

With `Cc1cc(Br)ccc1NC(=O)CCl`, the Inhibition % was 19.7%.

`C=C(Cl)CSc1nc(N)cc(N)n1`: the Inhibition % was determined as 18.5%.

As to `CCN(C(=O)Cn1cnc(C#N)n1)C1=CCCCC1`, the Inhibition % is 6.47%.

In the case of `CC(=O)Nc1ccc(C(=O)CCl)cc1`, the Inhibition % turned out to be 82.5%.

On to `N#Cc1ccc2cc[nH]c2n1`, for which the Inhibition % stood at 68.4%.

Consider `CNC1CCCN(C(=O)C=Cc2cncc(F)c2)C1` (stereo not shown), for which the Inhibition % worked out at 29.3%.

With `O=C(CCl)c1ccc(F)cc1`, the Inhibition % was 32.3%.

Regarding `CCOc1cc(C)ccc1S(=O)(=O)n1cccn1`, the Inhibition % turned out to be 0.108%.

In the case of `Cc1ccc(Cc2cnc(NC(=O)CCl)s2)cc1`, the Inhibition % worked out at 7.26%.

With `CC1CCC(N(C(=O)CCl)C2CC2)CC1` (stereo not shown), the Inhibition % came to 74.1%.

Regarding `CCOc1ccc(C(=O)CCl)cc1`, the Inhibition % is listed as 84.9%.

As to `Nc1ccc(S(=O)(=O)F)cc1`, the Inhibition % was 5.99%.

Take `CC1(C)OB(c2ccc(C(F)C(F)(F)F)cc2)OC1(C)C` (stereo not shown): the Inhibition % came out at 3.09%.

`Cc1ccsc1-c1nnc(NC(=O)CCl)o1`: the Inhibition % turned out to be 10.8%.

As to `CCCn1c(C)cc(C(=O)Cn2cnc(C#N)n2)c1C`, the Inhibition % amounted to 6.57%.

Take `Cc1ccc(C)c(S(=O)(=O)n2nc(C)cc2C)c1`: the Inhibition % is given as 1.62%.

Take `Cc1cc(C)cc(NC(=O)CCl)c1`: the Inhibition % amounted to 11.3%.

`CN(Cc1ccco1)c1ccc(C#N)nc1`: the Inhibition % was found to be 25.1%.

Turning to `CC1(C)OB(c2ccc(N)c(O)c2)OC1(C)C`, the Inhibition % worked out at 92.7%.

Take `C=CC(=O)N1CCN(Cc2ccon2)CC1`: the Inhibition % was found to be 4.28%.

Turning to `Cn1ccc(Nc2ccc(S(=O)(=O)F)cn2)n1`, the Inhibition % is 4.77%.

Take `CC(C)(C)c1ccc(NC(=O)CCl)cc1`: the Inhibition % stood at 100%.

Consider `O=C(CCCl)Nc1ccccc1`, for which the Inhibition % was 3.48%.

Regarding `C=CC(=O)N1CCOCC1CC(F)F` (stereo not shown), the Inhibition % is listed as 17%.

Consider `CSc1cc(C(=O)CCl)ccc1NC(C)=O`, for which the Inhibition % was determined as 5.59%.

Turning to `C=CC(=O)NCCCc1cnn(C)n1`, the Inhibition % worked out at 5.99%.

`Fc1ccccc1OCC1CO1` (stereo not shown): the Inhibition % worked out at 54.7%.

Consider `Cc1ccc(-c2nnc(SC3CC(C)OC3=O)o2)cc1` (stereo not shown), for which the Inhibition % was 7.51%.

As for `C=CC(=O)N1CC(OC)Cc2ccccc21` (stereo not shown), the Inhibition % is 13.5%.

Turning to `CC(C)Cn1c(N)c(C(=O)CCl)c(=O)n(C)c1=O`, the Inhibition % is 6.06%.

For `CCn1nc(C)c(C(=O)Nc2cccc(S(=O)(=O)F)c2)c1Cl`, the Inhibition % was determined as 8.14%.

For `O=C(O)c1ccc(S(=O)(=O)F)cc1`, the Inhibition % is recorded as 49.1%.

For the compound `CNC(=O)Oc1noc(C)c1C`, the Inhibition % worked out at 84.8%.

Take `NC(=O)Nc1ccc(S(=O)(=O)F)cc1`: the Inhibition % is reported as 18.9%.

Turning to `CN(CC1COc2ccccc2O1)C(=O)CCl` (stereo not shown), the Inhibition % turned out to be 96.7%.

Take `N#Cc1nc(F)ccc1O`: the Inhibition % is on record as 55.2%.

As to `C=CC(=O)N1CCCC(n2ccc(C(=O)NC)n2)C1` (stereo not shown), the Inhibition % is 8.31%.

As for `C=CC(=O)N1CC(C)S(=O)(=O)C(C)C1` (stereo not shown), the Inhibition % is recorded as 5.08%.

In the case of `O=C(CCl)N1c2ccccc2OCC1c1ccccc1` (stereo not shown), the Inhibition % was 28.9%.

Take `O=C(CCl)NNC(=O)C1CC1`: the Inhibition % was 1.1%.

For the compound `CC1(C)OB(c2ccc(Cl)cc2)OC1(C)C`, the Inhibition % is listed as 4.5%.

On to `Cc1ccccc1CC(=O)NNC(=O)CCl`, for which the Inhibition % is 24%.

In the case of `COc1ccc(CN(C(=O)CCl)C2CC2)cc1`, the Inhibition % came to 15.6%.

Regarding `Cn1cc(C(=O)CCl)cc1C(N)=O`, the Inhibition % was found to be 0.329%.

`CC1CCC2(CC1)NC(=O)N(CC=CCl)C2=O` (stereo not shown): the Inhibition % was found to be -0.501%.

As to `CS(=O)(=O)c1cccnc1C#N`, the Inhibition % stood at 5.26%.

As to `N#Cc1nc2cc(N)ccc2s1`, the Inhibition % came out at 55.6%.

Take `O=S(=O)(F)c1cccc(CO)c1`: the Inhibition % was determined as 96.8%.

Regarding `NC(=O)c1ccsc1NC(=O)CCCl`, the Inhibition % was 9.06%.

In the case of `Cc1cccc(-n2nnnc2SC2CC(C)OC2=O)c1` (stereo not shown), the Inhibition % is 3.51%.

Take `C=CC(=O)NC1CC2(COC(C)C2)C1` (stereo not shown): the Inhibition % is reported as 8.04%.

`O=C(CCCl)Nc1ccc(F)cc1`: the Inhibition % was determined as 5.87%.

On to `Cc1ccc(CN(C)C(=O)Cn2cnc(C#N)n2)c(C)c1`, for which the Inhibition % amounted to 3.86%.

As to `O=C(CCl)c1ccc(Cl)s1`, the Inhibition % was determined as 94.6%.

As to `N#CC(=Cc1ccc(N2CCOCC2)cc1)C(N)=O`, the Inhibition % amounted to 12.7%.

For `Cn1c(=O)[nH]c2ccc(B3OC(C)(C)C(C)(C)O3)cc21`, the Inhibition % turned out to be 0.0918%.

As for `CCN(C(=O)CCl)c1ccccc1`, the Inhibition % was found to be 44.6%.

With `O=c1c2ccsc2ncn1CCS(=O)(=O)F`, the Inhibition % turned out to be 19.7%.

Turning to `N#Cc1n[nH]c2ccccc12`, the Inhibition % was determined as 5.12%.

For the compound `N#Cc1ccc(NC(=O)CCl)cc1Cl`, the Inhibition % is 29.1%.

Regarding `C=CC(=O)Nc1ccc2c(c1)CCC(C)(C)O2`, the Inhibition % is 6.26%.

For `C=CC(=O)NCc1nc2c(s1)COCC2`, the Inhibition % stood at 5.36%.

As to `C=CC(=O)N1CCC(S(=O)(=O)C(C)C)CC1`, the Inhibition % amounted to 5.57%.

For `C=CC(=O)NC1CCC2(CC1)CC2(F)F` (stereo not shown), the Inhibition % was determined as 3.45%.

The record behind these values is article PMC9574860, “Chemical Toolkit for PARK7: Potent, Selective, and High-Throughput” (Journal of Medicinal Chemistry, 2022).
